This is part of a sample that, as a whole, favours compounds with a hit. Of some 79,000 tested, about 15% had one in any assay. Values without a mark were called inactive. Calls of active or inactive are those of the source. Cut-off read from the data, not from the text of the source: active = growth inhibition above about 70%; inactive = the rest.

Data on 21 compounds can be found in PubChem BioAssay (NCI).

Assay [1] can be described thus: NCI Yeast Anticancer Drug Screen. Data for the rad50 strain (AID 155).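 Note: 0% = growth of vehicle-only cultures of the same strain.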 The note with it: S. cerevisiae rad50 strain growth inhibition; at 50.0 µM; active compounds read high. The procedure, abridged: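 DNA repair mutant yeast, compound exposure, growth read-out; inhibition is taken relative to vehicle.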
The nature of assay [2]: NCI Yeast Anticancer Drug Screen. Data for the mec2-1 strain (AID 157). To be noted: S. cerevisiae mec2-1 strain, at 50.0 µM, active compounds read high. The procedure, abridged:
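Using mec2-1 yeast: add compound, measure growth, express inhibition versus vehicle-treated cultures.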

Assay [3] can be described thus: NCI Yeast Anticancer Drug Screen. Data for the sgs1 mgt1 strain (AID 161).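 Note: 0% = growth of cultures given vehicle only.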 The note with it: S. cerevisiae sgs1 mgt1 strain, at 50.0 µM, active compounds read high. In short, it runs like this: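 This yeast growth screen uses a strain with defined DNA-repair lesions; compound-treated growth is compared with vehicle-treated growth.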
Assay [4] can be described thus: NCI Yeast Anticancer Drug Screen. Data for the cln2 rad14 strain (AID 165).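 Note: 0% = growth equal to vehicle treated cultures.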 To be noted: S. cerevisiae cln2 rad14 strain, at 50.0 µM, active compounds read high. In short, it runs like this: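 Yeast strain cln2 rad14, bearing defects in cell cycle control and DNA repair, serves as the test system; values reflect growth inhibition compared with vehicle.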
Assay [5] is described as follows: NCI Yeast Anticancer Drug Screen. Data for the bub3 strain (AID 167). To be noted: S. cerevisiae bub3 mutant strain, at 50.0 µM, active compounds read high. The procedure, abridged: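 In this screen, a yeast mutant lacking normal mitotic checkpoint function is challenged with compound. Relative growth versus vehicle gives the inhibition value.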
Assay [6] can be described thus: NCI Yeast Anticancer Drug Screen. Data for the mlh1 rad18 strain (AID 175). The note with it: S. cerevisiae mlh1 rad18 strain growth inhibition; at 50.0 µM; active compounds read high. In short, it runs like this: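 Steps: expose repair-defective yeast to compound; measure growth; express inhibition against vehicle-treated controls.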

As for `CC(C)Cc1ccc(OC(=O)Nc2ccccc2)cc1`, the growth inhibition is -7.5% in assay [1]; -1.6% in assay [2]; -2.9% in assay [3]; -3.4% in assay [4]; -13.5% in assay [5]; 2.05% in assay [6].
`O=c1oc(-c2ccccc2)nc2c1CCCS2`: the growth inhibition in assay [1] was -1.2%; in assay [2] it was -0.95%; in assay [3], -5.65%; in assay [4], 1.85%; in assay [5] it was -8.25%; in assay [6] it was -3.05%.
Take `Cc1ccc(C2OC(N)=C(O)C2=O)cc1` (stereo unspecified): the growth inhibition is -43% in assay [1]; 10.2% in assay [2]; -4% in assay [3]; -26.4% in assay [4]; 1.85% in assay [5]; 9.5% in assay [6].
Turning to `C/C(=C/C=C(c1ccccc1)c1ccccc1)C1CCC2C3CCC4CC5CCC4(C)C3(O5)C(=O)CC12C` (stereo unspecified), the growth inhibition in assay [1] is 89.6% (active); in assay [2], 60.6%; in assay [3] it was 73% (active); in assay [4], 83% (active); in assay [5], 93.3% (active); in assay [6] it was 92.8% (active).
For the compound `CN(C)c1ccc(Cc2c[nH]c3ccccc3c2=O)cc1`, the growth inhibition was 8.4% in assay [1]; 12.8% in assay [2]; 18.8% in assay [3]; 12.2% in assay [4]; 25.1% in assay [5]; 9.65% in assay [6].
Consider `Cc1cccc(CN(C)Cc2cc(Cl)cc(C)c2O)c1O`, for which the growth inhibition is 14.8% in assay [1]; -1.6% in assay [2]; 1.1% in assay [3]; -36% in assay [4]; -1.25% in assay [5]; 4.15% in assay [6].
As for `CC(C)(O)C1OCC(C2CCC3(C)C4=CCC5C(C)(C)C(O)CCC5(C)C4CCC23C)CC1O` (stereo unspecified), the growth inhibition in assay [1] was 23.7%; in assay [2], 27.6%; in assay [3], 34.8%; in assay [4], 42.6%; in assay [5], 21.5%; in assay [6] it was 4.75%.
For `COc1ccc(C#CC(=O)O)c(OC)c1`, the growth inhibition in assay [1] was -3.15%; in assay [2], -2.1%; in assay [3], 22.9%; in assay [4], -30.6%; in assay [5] it was -5.45%; in assay [6] it was -9%.
In the case of `Cc1ccc2oc(=O)c(C(=O)Nc3nc(C45CC6CC(CC(C6)C4)C5)cs3)cc2c1`, the growth inhibition in assay [1] is -23.1%; in assay [2] it was -22.9%; in assay [3] it was -23.6%; in assay [4], 13%; in assay [5], -30.5%; in assay [6], -26.2%.
Regarding `O=C(OCC(O)C(O)C(O)C(O)COC(=O)c1ccccc1)c1ccccc1` (stereo unspecified) (tested in a mixture with another compound), the growth inhibition was -0.9% in assay [1]; 3.6% in assay [2]; -0.75% in assay [3]; -29.6% in assay [4]; 0.85% in assay [5]; 12.2% in assay [6].
As for `CCCCCCCCCCCCCCCCN1C(=O)c2ccccc2S1(=O)=O`, the growth inhibition in assay [1] was -14.7%; in assay [2], -15.8%; in assay [3], -10.5%; in assay [4] it was 32.5%; in assay [5], -2.2%; in assay [6], 5.1%.
In the case of `CC(C)(C)c1ccc(O)c(Cl)c1`, the growth inhibition in assay [1] was -15.8%; in assay [2], -7.65%; in assay [3], -5.9%; in assay [4], -7.85%; in assay [5], -11.1%; in assay [6], 10.2%.
`CN=[N+]([O-])c1ccccc1`: the growth inhibition is 1.75% in assay [1]; 17.9% in assay [2]; 4.35% in assay [3]; 15.2% in assay [4]; 10.9% in assay [5]; 1.6% in assay [6].
Take `COc1cc(NCC(C#N)C#N)ccc1N=Nc1ccc([N+](=O)[O-])cc1`: the growth inhibition in assay [1] was 25.9%; in assay [2] it was 26.4%; in assay [3] it was 10.5%; in assay [4], 18.8%; in assay [5], 12.7%; in assay [6], 48.9%.
For the compound `Cc1cc(S(=O)(=O)Nc2n[nH]c(N)n2)c(Cl)cc1Cl`, the growth inhibition is -52% in assay [1]; 1.55% in assay [2]; -56% in assay [3]; -51% in assay [4]; 9.4% in assay [5]; -48.5% in assay [6].
Turning to `Nc1ccc(N)c(Cl)c1`, the growth inhibition is -19.4% in assay [1]; -15.8% in assay [2]; -19.8% in assay [3]; 14.7% in assay [4]; -7.3% in assay [5]; -2.85% in assay [6].
`Nc1cc(OCc2ccccc2)ncn1`: the growth inhibition in assay [1] was 10.6%; in assay [2], 11%; in assay [3], 3.75%; in assay [4], -11.6%; in assay [5] it was -1.05%; in assay [6], 20.9%.
In the case of `CCCCc1c2c(nc3c1CCCC3=O)C(=O)CCC2`, the growth inhibition in assay [1] was -11.3%; in assay [2] it was -1.95%; in assay [3], -14.7%; in assay [4], 2%; in assay [5], -2.45%; in assay [6] it was -9.15%.
In the case of `COC(=O)c1ccc(C)[nH]1`, the growth inhibition in assay [1] was -12.8%; in assay [2], 10.4%; in assay [3], -22.2%; in assay [4] it was 26.6%; in assay [5] it was 6.4%; in assay [6] it was -1.8%.
With `C=CCC12CC(O)C(O)CC1(OC)OC(c1cc(OC)c(OC)c(OC)c1)C2C` (stereo unspecified), the growth inhibition is -1.1% in assay [1]; -8.75% in assay [2]; -8.1% in assay [3]; -4.75% in assay [4]; 4.35% in assay [5]; 7.9% in assay [6].
As to `N#Cc1c(-c2ccccc2)cc(-c2ccc(N)cc2)[nH]c1=O`, the growth inhibition in assay [1] was 26.5%; in assay [2] it was 3.65%; in assay [3] it was 13.2%; in assay [4], 33.4%; in assay [5], 11.6%; in assay [6], 20.3%.
